# Compound activity deposited in PubChem BioAssay by several laboratories.
# SENP7 block: SENP7 protease inhibitors, primary screen, biochemical, luminescence, uHTS. inhibition, % at 5 µM. AID 434973, 2010. Sentrin-specific protease 7 (Homo sapiens), Q9BQF6. 330,000 tested, 1.5% active. recombinant SENP7, Z-RLRGG-aminoluciferin luminescence, 40 min;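 active = inhibition above about 50% at the single test dose, limit read from the data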;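 note: plate controls were DMSO with enzyme for no effect and no enzyme buffer wells for full effect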
# SENP6 inh: SENP6 protease inhibitors, primary screen, biochemical, luminescence, uHTS; inhibition, % at 10 µM; Recombinant SENP6 catalytic domain, aminoluciferin luminescence; 330,000 tested, 1.8% active; Sentrin-specific protease 6 (Homo sapiens), Q9GZR1;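 active = inhibition above about 50% at the single tested dose, limit read from the data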;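 note: plate controls were DMSO wells with enzyme for no effect and DMSO wells lacking enzyme for full effect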
# Target sequence (Q9GZR1 628-1112 limits assumed): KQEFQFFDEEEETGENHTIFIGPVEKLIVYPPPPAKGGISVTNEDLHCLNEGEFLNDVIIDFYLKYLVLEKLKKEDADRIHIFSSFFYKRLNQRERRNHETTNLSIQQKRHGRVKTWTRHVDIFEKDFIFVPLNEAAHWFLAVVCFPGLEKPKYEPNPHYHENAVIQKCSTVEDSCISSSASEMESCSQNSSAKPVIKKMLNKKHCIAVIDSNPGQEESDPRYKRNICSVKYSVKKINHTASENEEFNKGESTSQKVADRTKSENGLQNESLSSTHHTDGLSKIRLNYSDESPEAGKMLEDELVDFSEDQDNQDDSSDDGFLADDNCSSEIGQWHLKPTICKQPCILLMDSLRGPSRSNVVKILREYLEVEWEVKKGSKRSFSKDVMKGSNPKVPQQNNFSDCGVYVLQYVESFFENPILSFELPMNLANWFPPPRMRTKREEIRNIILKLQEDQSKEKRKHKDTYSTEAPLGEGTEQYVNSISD
# SENP8 block-1: SENP8 protease inhibitors, primary screen, biochemical, luminescence; Sentrin-specific protease 8 (Homo sapiens), Q96LD8; purified SENP8, Z-RLRGG-aminoluciferin cleavage; inhibition, % at 10 µM; 330,000 tested, 1.2% active; in the data active = inhibition above about 50%
# Platelet DG rel: inhibitors of platelet dense granule secretion, primary screen, cell-based, MLPCN, human platelets; human platelet-rich plasma, SFLLRN dense granule ATP release, luminescence; inhibition, %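 (compounds screened at 7.5 µM in platelet-rich plasma)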; 300,000 tested, 0.22% active;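 active = mean replicate score, as percent of positive control, at or above 50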
# SENP8 block-2: human SENP8 protease inhibitors, primary screen, biochemical, fluorescence, Nedd8 protein substrate, uHTS. recombinant SENP8. 360,000 tested, 0.64% active. inhibition, % at 20 µM; in the data active = inhibition mostly above about 40%, no sharp cut-off; inactive = mostly below about 27%
# SENP8 conf-1: SENP8 protease inhibitors, retest, confirmation, biochemical, luminescence, single concentration; shares compounds with SENP7 block; 6,200 tested, 40% active; Recombinant SENP8, Z-RLRGG-aminoluciferin luminescence, 60 min; inhibition, % at 12.5 µM;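 active = mean inhibition across replicates above about 50%, limit read from the data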
# SENP6 conf: SENP6 protease inhibitors, confirmation, biochemical, luminescence, single concentration; shares compounds with SENP7 block; recombinant SENP6, Z-RLRGG-aminoluciferin luminescence; inhibition, % at 12.5 µM; 6,200 tested, 58% active
# SENP7 confirm: SENP7 protease inhibitors, retest, confirmation, biochemical, luminescence, single concentration; shares compounds with SENP7 block; recombinant SENP7, Z-RLRGG-aminoluciferin luminescence, 40 min; inhibition, % at 12.5 µM; 6,200 tested, 69% active; AID 488917, 2010
# Casp3 SENP sel: caspase-3 protease inhibitors, confirmation, selectivity assay for SENP inhibitor project, biochemical, single concentration. shares compounds with SENP7 block. purified caspase-3, Z-DEVD-aminoluciferin luminescence, 60 min. inhibition, % at 12.5 µM. 6,200 tested, 60% active. AID 488918, 2010;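 active = mean inhibition above about 50%, limit read from the data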;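 note: plate controls were enzyme with DMSO for no effect and wells without caspase-3 for full effect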
# Target sequence (P42574 28-227 limits assumed): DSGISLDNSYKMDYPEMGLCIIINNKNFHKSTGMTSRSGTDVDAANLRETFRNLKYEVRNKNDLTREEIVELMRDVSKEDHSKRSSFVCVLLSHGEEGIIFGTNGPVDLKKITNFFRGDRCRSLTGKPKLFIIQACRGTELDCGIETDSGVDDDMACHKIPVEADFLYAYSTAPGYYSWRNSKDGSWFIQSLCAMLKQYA
# SENP luc ctr: luminescence interference (SENP counter-screen); shares compounds with SENP7 block; Pre-incubated SENP8/Z-RLRGG-aminoluciferin, luciferase luminescence interference; inhibition, % at 12.5 µM; 6,200 tested, 39% active;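 active = mean inhibition above about 50% when retested at one dose, limit read from the data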;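 note: plate controls were DMSO wells with completed reaction for no effect and substrate without enzyme for full effect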
# SENP8 conf-2: human SENP8 protease inhibitors, confirmation, biochemical, Nedd8 protein substrate, single concentration; AID 624319, 2012; inhibition, % at 25 µM; purified SENP8, Nedd8-AMC/pro-Nedd8 cleavage fluorescence, 30 min; shares compounds with SENP8 block-2; 1,400 tested, 15% active; in the data active = inhibition mostly above about 39%, no sharp cut-off; inactive = mostly below about 34%
# * hit, by the source's call; nt = no result shown. Hits are enriched below; roughly 2.4% of the tested compounds scored in any of these assays.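 Rule for the calls, unless noted: active = mean inhibition above about 50% in the one-dose retest (limit read from the data); inactive = the rest.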
SMILES,SENP7 block,SENP6 inh,SENP8 block-1,Platelet DG rel,SENP8 block-2,SENP8 conf-2,others
CC(C)OCCCNC(=O)c1c(N)n(Cc2cccs2)c2nc3ccccc3nc12,29.6,63.7*,44.2,-6.8,-493.1,nt,SENP8 conf-1=6.0;SENP6 conf=12.1;SENP7 confirm=12.2;Casp3 SENP sel=6.4;SENP luc ctr=2.0
CCOC(=O)c1c(N)n(Cc2ccc(OC)cc2)c2nc3ccccc3nc12,nt,nt,nt,-0.8,nt,nt,
CC1[C@H]2Cc3ccc(O)cc3[C@]1(C)CCN2C (stereo not given in full),nt,nt,nt,nt,9.3,nt,
O=[N+]([O-])c1ccc(NC2CCN(Cc3ccccc3)CC2)c2ccncc12,38.6,65.5*,28.5,-5.6,40.2*,18.4,SENP8 conf-1=3.4;SENP6 conf=2.1;SENP7 confirm=12.5;Casp3 SENP sel=9.5;SENP luc ctr=2.7
CN1CCN(c2ccc([N+](=O)[O-])c(N3CCCCC3)c2)CC1,-3.7,-2.3,6.1,-13.5,21.9,nt,
CCCCCCC(Cl)(Cn1ccnc1)c1ccccc1 (stereo not given),3.2,-8.5,-7.5,-6.5,18.2,nt,
CCC1CN1P1(=O)OCC(C)([N+](=O)[O-])CO1 (stereo not given),nt,nt,nt,nt,15.3,nt,
COC(=O)C1=C(c2c(C)noc2C)C[C@@H]2CC[C@H]1N2C(=O)NC1Cc2ccccc2C1,-10.9,-24.0,-5.9,nt,4.5,nt,
c1ccc2c(c1)CNCc1cnnn1-2,nt,nt,nt,nt,8.5,nt,
COc1cc(C)c(CN2CC=C(c3ccc(F)cc3)CC2)cc1C,8.9,6.1,-4.8,-11.5,43.4*,6.6,
CCOC(=O)c1c(NS(=O)(=O)c2ccccc2)n(CCCOC)c2nc3ccccc3nc12,95.3*,95.4*,91.4*,-1.0,-423.1,nt,SENP8 conf-1=29.0;SENP6 conf=58.3*;SENP7 confirm=37.5;Casp3 SENP sel=1.2;SENP luc ctr=0.6
O=[N+]([O-])c1ccc(N2CCNCC2)c2ncccc12,nt,nt,nt,2.4,nt,nt,
CCn1c(O)c(N=Nc2ccc(S(=O)(=O)N3CCOCC3)cc2)c(=O)n(CC)c1=S,7.5,-14.8,-4.8,8.7,40.1*,19.4,
CCOC(=O)Cn1cc([N+](=O)[O-])nc1[N+](=O)[O-],14.7,-1.5,9.7,-3.1,55.7*,23.7,
CC(=O)Nc1ccc(OC(=O)N(C)c2ccc(C)cc2)cc1,-6.3,-1.6,3.2,1.8,5.2,nt,
COc1ccccc1N1C(=O)NC(=O)/C(=C/c2ccc([N+](=O)[O-])s2)C1=O,6.5,31.9,20.4,5.9,nt,nt,
CCOc1ccc2nc(N=Nc3c(O)[nH]c(=S)[nH]c3=O)sc2c1,5.9,12.8,6.1,-2.6,40.1*,2.3,
CC(=O)O[C@@]12CO[C@@H]1C[C@H](O)[C@@]1(C)C(=O)[C@H](O)C3=C(C)[C@@H](O)C[C@@](O)([C@@H](OC(=O)c4ccccc4)C12)C3(C)C (stereo not given in full),-1.7,3.2,2.0,-2.1,58.1*,19.9,
O=[N+]([O-])c1ccc(N2CCNCC2)cc1N1CCCCCC1,-1.1,-11.5,-3.8,-3.8,47.8*,12.7,
CC(C)n1c(=O)c(C=Nc2ccc(F)cc2)c(O)n(Cc2ccco2)c1=O,10.3,-18.0,2.9,7.4,-81.1,nt,
C[C@]12C[C@H](O)[C@@H](O)C[C@@H]1CC[C@@H]1[C@@H]2CC[C@]2(C)C(=O)CC[C@@H]12,nt,nt,nt,nt,49.1*,6.0,
Cn1c(=O)[nH]c2nncnc2c1=O,17.8,10.6,6.4,24.2,77.5*,89.6*,
CCOc1ccc(-n2c(-c3cccs3)nc3ccccc3c2=O)cc1,-4.3,3.2,-4.1,-0.3,-1.8,nt,
COc1ccc(-n2c(/C=C/c3ccc(O)cc3)nc3ccccc3c2=O)cc1,-16.0,-3.0,-8.7,-3.3,-210.9,nt,
Nc1c(C(=O)OCC2CCCO2)c2nc3ccccc3nc2n1Cc1cccs1 (stereo not given),9.7,17.6,15.2,2.0,-479.5,nt,
SMILES,SENP7 block,SENP6 inh,SENP8 block-1,Platelet DG rel,SENP8 block-2,SENP8 conf-2,others
CCOC(=O)c1c(N)n(Cc2ccco2)c2nc3ccccc3nc12,-2.3,13.8,7.0,nt,-315.8,nt,
COc1cc2c(cc1OC)C13CCN4CC5=CCOC6CC(=O)N2C1C6C5C3C4 (stereo not given) (tested in a mixture with another compound),nt,nt,nt,nt,8.3,nt,
COC(=O)N(c1ccccc1)P(=O)(Oc1ccccc1)Oc1ccccc1,-9.6,-14.2,-8.8,3.2,9.7,nt,
Cc1ccc2c(c1N)C(=O)c1ccccc1C2=O,62.2*,65.5*,62.6*,nt,29.2,nt,SENP8 conf-1=18.8;SENP6 conf=22.1;SENP7 confirm=50.3*;Casp3 SENP sel=25.3;SENP luc ctr=17.8
CC(C)COC(=O)c1ccccc1C(=O)OCC(C)C,0.9,-16.2,-1.6,-1.0,48.5*,7.7,
COCCNC(=O)c1c(N)n(CCC(C)C)c2nc3ccccc3nc12,28.8,86.2*,81.2*,-2.5,-287.2,nt,SENP8 conf-1=4.6;SENP6 conf=26.3;SENP7 confirm=22.1;Casp3 SENP sel=5.9;SENP luc ctr=9.5
CCOC(=O)c1c(N)n(CCCOC(=O)c2ccco2)c2nc3ccccc3nc12,19.8,15.1,21.4,-11.2,-477.6,nt,
Nc1c2c(nc3sc4c(c13)CCCC4)CCCC2,14.7,15.6,9.2,-0.8,-10.0,nt,
O=[N+]([O-])c1ccc(N2CCCC2)c2ccncc12,46.7,59.6*,18.2,-44.3,52.8*,20.4,SENP8 conf-1=7.3;SENP6 conf=10.4;SENP7 confirm=14.1;Casp3 SENP sel=9.0;SENP luc ctr=6.4
CN1CC[C@@]2(C)c3cc(O)ccc3N(C)C2O1 (stereo not given in full),33.8,57.1*,23.8,8.5,-76.6,nt,SENP8 conf-1=28.9;SENP6 conf=55.7*;SENP7 confirm=30.2;Casp3 SENP sel=-3.6;SENP luc ctr=-8.6
C#C[C@]1(O)CCC2C3C(CC[C@@]21C)[C@@]1(C)CC[C@@H](O)CC1=C[C@H]3O (stereo not given in full),-6.5,-6.5,-11.8,nt,1.3,nt,
C[C@]12CC[C@H](O)CC1=CC(=O)C1C2CC[C@]2(C)C(=O)[C@H](O)CC12 (stereo not given in full),5.0,7.7,4.1,nt,3.4,nt,
O=C(c1c[nH]cc1-c1ccccc1)c1cccc2ccccc12,8.1,6.7,3.4,1.3,46.5*,3.8,
